# This is a sample that favours compounds with a hit; in the whole collection about 4.7% have one here.
# Calb FLC: C. albicans growth modulation with fluconazole | C. albicans CaCi-2 (fluconazole-resistant clinical isolate) + fluconazole, Alamar Blue growth, 48 h | growth inhibition, % (no concentration beside the values) | 0.57% of 300,000 active;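 active = growth inhibition above about 58% in most replicates, limit read from the data, passing the limit was not always enough; inconclusive = exactly half the replicates above a set limit; inactive = most replicates below a set limit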;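 note: all wells also contain fluconazole at 8 µg/ml as a sub-toxic cotreatment; 0% = median of DMSO wells and 100% = median of geldanamycin control wells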
# SKKanGAS inh: SKKanGAS growth inhibition; S. pyogenes SKKanGAS, kanamycin growth, BacTiter-Glo, 6 h; inhibition, % at 7.5 µM; 1.3% of 300,000 active;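 active = mean replicate score, as percent of positive control median, at least 50; inconclusive = mean below 50 but one replicate at or above 50; inactive = mean and every replicate below 50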;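 note: strain carries kanamycin resistance gene driven by streptokinase promoter and grows in 40 µg/ml kanamycin; loss of luminescence reflects streptokinase promoter inhibition or plain growth inhibition; 0% = median of DMSO wells and 100% = positive control at its reference dose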
# tim23-1 inh: inhibits growth of tim23-1 mutant yeast; 1.3% of 330,000 active; inhibition, % at 20 µM; S. cerevisiae tim23-1 growth, BacTiter-Glo luminescence, 24 h;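 active = growth inhibition of the mutant yeast at or above 50%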;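 note: temperature-sensitive mutant grown at 25 °C; plate controls were DMSO-treated mutant yeast for no effect and medium wells lacking yeast for full effect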
# PfHsp90 yeast 2: growth inhibition of yeast expressing Plasmodium Hsp90; S. cerevisiae expressing PfHsp90, BacTiter-Glo ATP, 48 h; yeast lacking PDR1 and PDR3 efflux regulators; inhibition, % at 9.4 µM; 0.32% of 310,000 active; AID 504621;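 active = every replicate shows inhibition above about 80%, whatever the replicate mean, limit read from the data; inconclusive = mean inhibition reaches the set limit but some replicate falls short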;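 note: 0% = DMSO neutral controls and 100% = 20 µM radicicol positive controls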
# tim10-1 inh: growth inhibitors of tim10-1 mutant yeast. S. cerevisiae tim10-1 ts strain growth, BacTiter-Glo, 24 h. inhibition, % at 20 µM. 2.2% of 330,000 active. AID 463190;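 active = inhibition of at least 40%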;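 note: mutant grown at 25 °C; 0% = DMSO wells with yeast and 100% = wells holding no yeast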
# TIM10 inh: TIM10 yeast growth inhibition | S. cerevisiae TIM10 strain growth, BacTiter-Glo luminescence, 24 h | inhibition, % at 10 µM | 1.4% of 330,000 active;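 active = inhibition of 40% or more at the single tested concentration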;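 note: wild-type TIM10 isogenic control strain grown at permissive 25 °C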
# tim10-1 conf: tim10-1 yeast growth inhibition, confirmed; shares compounds with tim10-1 inh; S. cerevisiae tim10-1 ts strain growth, BacTiter-Glo, 24 h; inhibition, % at 20 µM; 56% of 7,400 active; AID 463213;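 active = inhibition of yeast growth at or above a set limit in either of two repeat tests at 20 µM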;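 note: tim10-1 mutant grown at permissive 25 °C to find synthetic lethal compounds; 0% = DMSO yeast wells and 100% = medium wells without yeast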
# TIM10 conf: confirmation of TIM10 yeast growth inhibitors. shares compounds with TIM10 inh. S. cerevisiae tim10 strain growth, BacTiter-Glo luminescence, 24 h. inhibition, % at 10 µM. 63% of 4,600 active. AID 463215;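 active = inhibition of yeast growth at or above a set limit in either of two replicates at 10 µM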;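 note: this counterscreen used the strain with wild-type TIM10; 0% = yeast with DMSO and 100% = medium wells lacking yeast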
# The depositor's hits bear a star; ? = inconclusive; . = not tested or not shown.
SMILES,Calb FLC,SKKanGAS inh,tim23-1 inh,PfHsp90 yeast 2,tim10-1 inh,TIM10 inh,tim10-1 conf,TIM10 conf
CCN(CC)CCCNC(=O)CCc1c(C)n(CC)c2cc(-c3ccccc3OC)nn2c1=O,-5.8,7.3,-4.6,-21.1,-3.0,2.6,.,.
Cc1ccc(NC(=O)CSc2nc(O)cc(=O)n2C)cc1,11.5,39.9,16.4,11.0,13.9,10.1,.,.
Cc1ccccc1OCc1nc2ccccc2c(=O)n1N,1.9,-10.0,15.4,-37.4,-3.7,2.4,.,.
COc1ccccc1-c1cc(C(F)(F)F)nc(S(=O)(=O)CCCC(=O)Nc2cc(C)on2)n1,-5.5,-1.7,18.0,10.9,29.8,9.7,.,.
COc1ccc(CN(C(=O)CCC(=O)Nc2cc(C)on2)C(C(=O)NC(C)(C)C)c2cccc(OC)c2OC)cc1 (stereo not given),2.4,-3.4,13.9,-1.7,22.5,-8.7,.,.
CCOc1ccc(NC(=S)N2CCN(S(=O)(=O)c3ccc(OC)cc3)CC2)cc1,-5.1,9.7,15.8,19.4,9.4,7.5,.,.
COCCN(C(=O)C1=COCCO1)c1c(N)n(CC(C)C)c(=O)[nH]c1=O,.,.,-9.8,-21.2,-15.4,8.2,.,.
Cn1ccsc1=NC(=O)c1ccc(S(C)(=O)=O)cc1,-4.6,2.5,7.0,4.6,-11.2,7.8,.,.
COc1ccc2c(c1)[nH]c1c(N3CCN(Cc4ccc5c(c4)OCO5)CC3)ncnc12,-19.4,11.0,44.0,7.0,47.2*,46.8*,41.6*,26.9
COC(=O)c1c(NC(=O)Cc2ccccc2)sc(C)c1C,0.3,23.5,19.8,5.4,-6.0,6.6,.,.
CC1=Nc2ccccc2/C1=C\c1nc(-c2ccccc2)oc1O,-21.9,27.6,25.9,-20.1,41.9*,45.3*,33.6*,35.3*
COc1ccc(-c2cc(C(=O)N3CCN(C(c4ccccc4)c4ccccc4)CC3)no2)cc1,19.2,-1.5,37.5,-9.1,59.2*,69.3*,62.6*,54.5*
Cn1c(/C=C/c2ccc([N+](=O)[O-])o2)nc2ccccc2c1=O,3.8,47.7,-2.9,98.4*,77.0*,76.8*,58.2*,-19.8
COc1ccccc1NS(=O)(=O)c1ccc2oc(=O)ccc2c1,-4.0,0.4,30.0,-43.3,42.8*,46.5*,20.7,44.4*
COc1ccc(C(=O)c2coc(-c3ccccc3C(=O)O)c2C(=O)O)cc1,-9.6,-1.8,-6.2,-15.0,5.0,-6.9,.,.
O=C(c1cc(-c2ccc3c(c2)OCO3)on1)N1CCN(c2ccccc2)CC1,5.2,-3.3,40.3,.,41.5*,43.7*,30.8*,41.4*
Cn1c(Cl)cnc1C1CC(=O)c2cc(Cl)ccc2O1 (stereo not given),-7.9,-11.4,18.2,2.8,65.8*,72.0*,57.8*,5.2
Cc1ccc(/C=C/C(=O)NN2CCN(C)CC2)cc1,6.4,-0.2,-19.0,-3.0,-3.6,-8.4,.,.
C=CCNC(=O)c1c(CS(=O)(=O)c2ccccc2)noc1C(=O)NCc1ccccc1,.,.,6.3,-0.7,6.1,0.6,.,.
COc1ccc(-c2cc(C(=O)N3CCN(C(c4ccccc4)c4ccccc4)CC3)no2)cc1OC,-6.6,3.0,32.9,-16.9,51.5*,55.9*,60.0*,45.4*
O=S(=O)(NCCSCc1c(Cl)cccc1Cl)c1ccc2c(c1)OCCO2,-7.5,?,48.1,25.3,53.5*,50.2*,45.0*,35.2*
Cc1ccc(S(=O)(=O)N(Cc2ccccc2)C(C)C)cc1,3.1,22.1,7.4,8.8,1.2,-8.0,.,.
Cc1cccc(NC(=O)CCCCCN2C(=O)[C@@H]3Cc4ccccc4CN3C2=O)c1,2.4,-1.1,30.2,-11.5,29.9,1.0,.,.
Cc1ccc2c(c1)sc(-c1ccc(N(C)C)cc1)[n+]2C,90.1*,0.9,48.3,12.8,69.7*,85.1*,74.5*,82.2*
Cc1ccc(-c2csc3ncnc(Sc4nnc(CN5CCCCCC5=O)o4)c23)cc1,?,13.7,35.4,18.7,40.1*,55.5*,35.8*,38.8*

# Assay outcomes deposited in PubChem BioAssay by several laboratories.
